Source: PubChem BioAssay AID1159580 (chemical genetic matrix, 2015)
Values joined by “and” are separate entries in the source; they are usually repeats but may differ in a detail not shown here. Identical values can stand only once. The whole screen tested about 5,500 compounds, of which about 2,000 (36%) were called active. Inconclusive results (about 18%) are left out. Rule as the data show it: active = normalized growth mostly below about 0.91 (no sharp cut-off); inconclusive = no clear call, values can overlap the other calls; inactive = mostly above about 0.92. The list shows a part of the results.

Assay: chemical genetic growth profiling, strain panel (AID 1159580);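 also: tested at 20 µM; growth read once vehicle control cultures reached saturation at 30 °C; 1 = growth at the plate median or of vehicle wells; lower values mean less growth of the strain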
Conditions: S. cerevisiae deletion strains, growth OD

Measured: normalized growth

CCCC(CCC)C(=O)O
inactive: locus YAL013W, strain DEP1, active compounds read low 0.993 and 0.977 | locus YAL021C, strain ccr4, active compounds read low 1 | locus YAL026C, strain drs2, active compounds read low 1 | locus YAL030W, strain snc1, active compounds read low 1.01 | locus YAL040C, strain CLN3, active compounds read low 0.959 | locus YBL061C, strain skt5, active compounds read low 1 | locus YBR009C, strain hhf1, active compounds read low 1 | locus YBR021W, strain FUR4, active compounds read low 0.953 | locus YBR023C, strain chs3, active compounds read low 1.01 | locus YBR171W, strain sec66, active compounds read low 1.01 | locus YBR229C, strain ROT2, active compounds read low 0.992 | locus YBR231C, strain swc5, active compounds read low 1.01 | locus YBR279W, strain paf1, active compounds read low 1.02 | locus YCL011C, strain gbp2, active compounds read low 1.01 | locus YCL016C, strain dcc1, active compounds read low 1.01 | locus YCL029C, strain bik1, active compounds read low 0.954 | locus YCL061C, strain MRC1 (second series), active compounds read low 0.985 | locus YCL061C, strain MRC1, active compounds read low 1 | locus YCL069W, strain vba3, active compounds read low 1.02 | locus YCR088W, strain abp1, active compounds read low 1.01 | locus YDL005C, strain med2, active compounds read low 1.01 | locus YDL035C, strain GPR1, active compounds read low 1 | locus YDL040C, strain nat1, active compounds read low 1.01 | locus YDL074C, strain BRE1, active compounds read low 1 | locus YDL101C, strain DUN1, active compounds read low 1.01 | locus YDL185W, strain tfp1, active compounds read low 0.964 | locus YDL192W, strain arf1, active compounds read low 0.97 | locus YDR001C, strain nth1, active compounds read low 1.01 | locus YDR069C, strain doa4, active compounds read low 1.01 | locus YDR101C, strain arx1, active compounds read low 0.963 | locus YDR137W, strain rgp1, active compounds read low 0.985 | locus YDR150W, strain NUM1, active compounds read low 0.981 | locus YDR159W, strain sac3, active compounds read low 1.01 | locus YDR162C, strain NBP2, active compounds read low 1 | locus YDR195W, strain ref2 1.02 | locus YDR297W, strain sur2, active compounds read low 1 | locus YDR318W, strain mcm21, active compounds read low 0.97 | locus YDR334W, strain swr1, active compounds read low 1.02 | locus YDR335W, strain msn5, active compounds read low 1.01 | locus YDR363W, strain ESC2, active compounds read low 0.994 | locus YDR388W, active compounds read low 0.967 | locus YDR392W, strain spt3, active compounds read low 0.95 | locus YDR502C, strain sam2, active compounds read low 0.965 | locus YEL003W, strain gim4, active compounds read low 1.01 | locus YEL037C, strain rad23, active compounds read low 1.01 | locus YEL061C, strain CIN8 (second series), active compounds read low 1.01 | locus YEL061C, strain CIN8, active compounds read low 0.994 | locus YER002W, strain NOP16, active compounds read low 0.979 | locus YER015W, strain faa2, active compounds read low 1.02 | locus YER016W, strain bim1, active compounds read low 1 | locus YER110C, active compounds read low 0.985 | locus YER111C, strain swi4, active compounds read low 1.02 | locus YER155C, strain BEM2 (second series), active compounds read low 0.996 | locus YER155C, strain BEM2, active compounds read low 0.975 | locus YER167W, strain BCK2, active compounds read low 0.986 | locus YFR010W, strain ubp6, active compounds read low 1.02 | locus YGL078C, strain dbp3, active compounds read low 0.963 | locus YGL086W, strain mad1, active compounds read low 0.964 | locus YGL167C, strain pmr1, active compounds read low 1.01 | locus YGL173C, strain kem1, active compounds read low 1.01 | locus YGL227W, strain vid30, active compounds read low 1.01 | locus YGL240W, strain doc1, active compounds read low 1.01 | locus YGL248W, strain PDE1, active compounds read low 0.998 | locus YGL253W, strain hxk2, active compounds read low 1.01 | locus YGR078C, strain PAC10, active compounds read low 0.989 | locus YGR135W, strain pre9, active compounds read low 1 | locus YGR252W, strain gcn5, active compounds read low 0.967 | locus YHR013C, strain ard1, active compounds read low 1.03 | locus YHR027C, strain rpn1, active compounds read low 1.03 | locus YHR030C, strain SLT2, active compounds read low 0.987 and 0.951 | locus YHR079C, strain IRE1 (second series), active compounds read low 0.966 | locus YHR079C, strain IRE1, active compounds read low 0.951 | locus YHR094C, strain hxt1, active compounds read low 0.97 | locus YHR129C, strain ARP1, active compounds read low 0.994 | locus YHR142W, strain chs7, active compounds read low 1.03 | locus YHR200W, strain rpn10, active compounds read low 0.971 | locus YIL066C, strain RNR3, active compounds read low 0.992 | locus YIL073C, strain SPO22, active compounds read low 1.03 | locus YIR030C, strain dcg1, active compounds read low 0.966 | locus YJL092W, strain hpr5, active compounds read low 1.01 | locus YJL095W, strain BCK1 (second series), active compounds read low 1.01 | locus YJL095W, strain BCK1, active compounds read low 0.993 and 0.94 | locus YJL115W, strain asf1, active compounds read low 1.02 | locus YJL129C, strain trk1, active compounds read low 1.01 | locus YJL134W, strain LCB3, active compounds read low 0.993 | locus YJL154C, strain vps35, active compounds read low 1.01 | locus YJL164C, strain tpk1, active compounds read low 1 | locus YJL166W, strain qcr8, active compounds read low 1.01 | locus YJL168C, strain set2, active compounds read low 0.986 | locus YJL187C, strain SWE1 (second series), active compounds read low 0.992 | locus YJL187C, strain SWE1, active compounds read low 1.01 | locus YJR043C, strain POL32, active compounds read low 1.01 | locus YJR066W, strain TOR1, active compounds read low 0.926 | locus YJR075W, strain HOC1, active compounds read low 0.982 | locus YKL009W, strain mrt4, active compounds read low 0.977 | locus YKL160W, strain elf1, active compounds read low 1 | locus YKR001C, strain vps1, active compounds read low 0.932 | locus YKR026C, strain gcn3, active compounds read low 1.01 | locus YKR091W, strain srl3, active compounds read low 1.01 | locus YLL001W, strain dnm1, active compounds read low 1 | locus YLL026W, active compounds read low 0.993 | locus YLL041C, strain sdh2, active compounds read low 1.01 | locus YLR027C, strain aat2, active compounds read low 1 | locus YLR039C, strain RIC1, active compounds read low 0.97 | locus YLR058C, strain SHM2, active compounds read low 0.999 | locus YLR102C, strain apc9, active compounds read low 0.977 | locus YLR221C, strain rsa3, active compounds read low 0.999 | locus YLR258W, strain gsy2, active compounds read low 1.01 | locus YLR262C, strain YPT6 (second series), active compounds read low 0.99 | locus YLR262C, strain YPT6, active compounds read low 0.945 | locus YLR268W, strain sec22, active compounds read low 0.961 | locus YLR320W, strain mms22, active compounds read low 1.01 | locus YLR330W, strain CHS5, active compounds read low 0.992 | locus YLR342W, strain FKS1 (second series), active compounds read low 1.01 | locus YLR342W, strain FKS1, active compounds read low 1.01 | locus YLR357W, strain rsc2, active compounds read low 1.06 | locus YLR370C, strain arc18, active compounds read low 1.01 | locus YLR371W, strain rom2, active compounds read low 0.975 | locus YLR384C, strain iki3, active compounds read low 1.01 | locus YLR418C, strain cdc73, active compounds read low 0.987 | locus YML016C, strain PPZ1, active compounds read low 0.992 | locus YML032C, strain rad52, active compounds read low 0.98 | locus YML120C, strain ndi1, active compounds read low 1 | locus YML124C, strain tub3, active compounds read low 0.95 | locus YMR058W, strain fet3, active compounds read low 1.01 | locus YMR078C, strain ctf18, active compounds read low 0.967 | locus YMR125W, strain sto1, active compounds read low 1.03 | locus YMR129W, active compounds read low 1.01 | locus YMR205C, strain PFK2, active compounds read low 1.02 | locus YMR223W, strain ubp8, active compounds read low 0.994 | locus YMR231W, strain pep5, active compounds read low 1.02 | locus YMR263W, strain SAP30, active compounds read low 0.999 | locus YMR307W, strain GAS1, active compounds read low 1.04 | locus YNL067W, strain RPL9B, active compounds read low 0.988 | locus YNL071W, strain lat1, active compounds read low 1.01 | locus YNL128W, strain TEP1, active compounds read low 1 | locus YNL175C, strain NOP13, active compounds read low 1 | locus YNL183C, strain NPR1, active compounds read low 0.931 | locus YNL197C, strain WHI3, active compounds read low 0.971 | locus YNL209W, strain ssb2, active compounds read low 1.01 | locus YNL224C, strain SQS1, active compounds read low 0.981 | locus YNL233W, strain BNI4, active compounds read low 0.977 | locus YNL248C, strain rpa49, active compounds read low 1.04 | locus YNL250W, strain rad50, active compounds read low 0.937 | locus YNL271C, strain bni1, active compounds read low 0.942 | locus YNL298W, strain CLA4, active compounds read low 0.969 | locus YNL307C, strain MCK1, active compounds read low 0.945 | locus YNL322C, strain KRE1 (second series), active compounds read low 1 | locus YNL322C, strain KRE1, active compounds read low 0.983 and 0.987 | locus YNR049C, strain mso1, active compounds read low 1.01 | locus YNR052C, strain pop2, active compounds read low 0.985 | locus YOL006C, strain TOP1, active compounds read low 1.05 | locus YOL012C, strain htz1 1.46 | locus YOL147C, strain pex11, active compounds read low 0.961 | locus YOR001W, strain rrp6, active compounds read low 1.01 | locus YOR061W, strain CKA2, active compounds read low 0.998 | locus YOR069W, strain VPS5, active compounds read low 0.985 | locus YOR070C, strain gyp1, active compounds read low 1.01 | locus YOR080W, strain dia2, active compounds read low 1.02 | locus YOR083W, strain WHI5 (second series), active compounds read low 0.985 | locus YOR083W, strain WHI5, active compounds read low 0.998 | locus YOR106W, strain vam3, active compounds read low 1.01 | locus YOR136W, strain idh2, active compounds read low 0.968 | locus YOR144C, strain elg1, active compounds read low 0.965 | locus YOR184W, strain ser1, active compounds read low 0.966 | locus YOR231W, strain MKK1, active compounds read low 0.935 | locus YOR265W, strain rbl2, active compounds read low 1.01 | locus YOR270C, strain vph1, active compounds read low 1.07 | locus YOR290C, strain snf2, active compounds read low 1 | locus YOR316C, strain cot1, active compounds read low 0.977 | locus YPL051W, strain arl3, active compounds read low 0.999 | locus YPL055C, strain LGE1, active compounds read low 1 | locus YPL078C, strain atp4, active compounds read low 1.01 | locus YPL106C, strain sse1, active compounds read low 1.01 | locus YPL240C, strain hsp82, active compounds read low 1.02 | locus YPL256C, strain CLN2, active compounds read low 0.882 | locus YPR119W, strain clb2, active compounds read low 0.976 | locus YPR163C, strain tif3, active compounds read low 0.959 | locus YPR167C, strain met16, active compounds read low 0.973 | strain wtn01, active compounds read low 0.954
active: locus YIL125W, strain kgd1, active compounds read low 0.92 | locus YKL068W, active compounds read low 0.91 | locus YKL085W, strain MDH1 (second series), active compounds read low 0.918 | locus YKL085W, strain MDH1, active compounds read low 0.918 | locus YLR113W, strain HOG1, active compounds read low 0.853 | locus YPR141C, strain kar3, active compounds read low 0.871
